# Test results: the OligoGym collection
# Target: ACACB
# Experiment: pooled miR-30 sensor sort-seq; sequence = guide strand
# Settings: shRNA
# Note: reference of the scale not given here.
row,Sequence,sensor-assay potency score (higher = more potent)
1,TTGGACTGTACGAATGTCCGTA,0.552
2,TTATCAGATCTTTCTTTCGGAA,-0.751
3,TAATTTCTTGAGGTTCTCGGGG,-0.145

# Target: ACAD10
# Experiment: as above
# Settings: shRNA
row,Sequence,sensor-assay potency score (higher = more potent)
1,TTCACAGAGATCAAGAACGTTA,0.0116
2,TTTCAGAGCAAAGTCTCCCAAA,-1.07
3,TTGAGGTCTTCGATCAGTGGGG,-0.0648
4,AAGCACAGCTTGTAGATCCTAG,0.0767
5,TAATCCTGAACTCCCTCTCTAT,-1.27
6,TTTCATAATCCTGAACTCCCTC,-0.41
7,TTCGGTGCCATACCTCACCAGC,-0.906
